WT yeast gro inh: growth inhibition of WT yeast, mitochondrial fusion screen; mitochondrial fusion phenotypic screen, WT strain; inhibition, % at 10 µM; 190,000 tested, 2.1% active; in the data active = inhibition above about 58%; tested in S. cerevisiae
Calpain2 inh: blocks pig calpain II enzyme activity. purified calpain II, fluorogenic peptide substrate, 30 min. inhibition, % at 16 µM. 220,000 tested, 0.37% active;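 active = inhibition above about 50%, limit read from the data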
Lmaj promast: Leishmania major promastigote growth inhibition. Leishmania major promastigotes, resazurin fluorescence viability. inhibition, % at 10 µM. 200,000 tested, 9% active; in the data active = inhibition above about 50%;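 note: promastigotes grown with compound for 44 hours at 28 °C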
KCC2 mod: KCC2 (human) Cl- transport modulation; AID 1456; Q9H2X9; KCC2 cells, thallium flux FluoZin-2 fluorescence; 190,000 tested, 2.2% active; B-score of Tl+ flux slope (higher = more flux/activation; lower = inhibition) at 10 µM;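 active = thallium flux slope and its plate-corrected score both differing from the plate sample mean at a set confidence after two filtering rounds, in either direction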;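 note: slope of fluorescence scaled to starting intensity during 10 to 20 s after thallium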
ROMK primary: human ROMK K+ channel modulation, primary screen. B-score at 10 µM. Tet-inducible ROMK, thallium flux fluorescence; actives lie on both sides. 130,000 tested, 2% active;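 active = signal ratio slope over the read window, or its plate-corrected B-score, at least 3 SD from the plate mean, either direction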;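 note: B-score of the F/F0 ratio slope over 7 to 12 s after thallium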
Hits are given with their value. Only some compounds are listed: those with a hit (about 12% of all), similar ones and a draw of the others.

O=C(CSc1nc2ccccc2[nH]1)N=Nc1c(O)[nH]c2ccccc12 was read as WT yeast gro inh inactive, Calpain2 inh inactive, Lmaj promast inactive, KCC2 mod inactive and ROMK primary inactive.
COc1ccc(C(=O)NC(=S)Nc2ccccc2N2CCCCC2)cc1[N+](=O)[O-] was read as WT yeast gro inh inactive, Calpain2 inh inactive, Lmaj promast 99, KCC2 mod inactive and ROMK primary inactive.
CCOc1ccccc1N=C1SC(CC(=O)Nc2ccc(OC)cc2OC)C(=O)N1CCC1=CCCCC1 (stereo not drawn) was read as WT yeast gro inh inactive, Calpain2 inh inactive, Lmaj promast 80, KCC2 mod inactive and ROMK primary inactive.
For COc1ccccc1C(=O)N=Nc1c(O)[nH]c2ccc([N+](=O)[O-])cc12 the results were WT yeast gro inh inactive, Calpain2 inh inactive, Lmaj promast inactive, KCC2 mod inactive and ROMK primary inactive.
Cc1ccc(C2CC(c3cccs3)n3nc(N)nc3N2)cc1 (stereo not drawn) was read as WT yeast gro inh inactive, Calpain2 inh inactive, Lmaj promast inactive, KCC2 mod inactive and ROMK primary inactive.
For Cc1ccc2nc(C)cc(Nc3ccc([N+](=O)[O-])cc3)c2c1 the results were WT yeast gro inh inactive, Calpain2 inh inactive, Lmaj promast 101, KCC2 mod inactive and ROMK primary inactive.
Screening CC(=O)Nc1ccc(NC(=O)N2CCCCC2)cc1 returned WT yeast gro inh inactive, Calpain2 inh inactive and Lmaj promast inactive.
Cc1ccc(C(=O)N/C(=C/c2ccco2)C(=O)OCN2C(=O)c3ccccc3C2=O)cc1 was read as WT yeast gro inh inactive, Calpain2 inh inactive, Lmaj promast 61, KCC2 mod inactive and ROMK primary inactive.
For c1ccc(-c2nc(N3CCN(c4ccccc4)CC3)nc(-n3ccnc3)n2)cc1 the results were WT yeast gro inh 67.7, Calpain2 inh inactive, Lmaj promast 67.1, KCC2 mod inactive and ROMK primary inactive.
Screening CC(=O)C1=C(O)C(=O)N(C)C1c1ccccc1[N+](=O)[O-] (stereo not drawn) returned Calpain2 inh inactive and KCC2 mod inactive.
For N=c1c2c(n(Cc3ccc(F)cc3)c3c1CCC3)CCCC2 the results were WT yeast gro inh inactive, Calpain2 inh inactive, Lmaj promast 99, KCC2 mod inactive and ROMK primary inactive.
Screening S=C(Nc1ccc(Nc2ccccc2)cc1)Nc1ccccn1 returned WT yeast gro inh 81, Calpain2 inh inactive, Lmaj promast inactive, KCC2 mod inactive and ROMK primary inactive.
Screening CC12c3ccccc3C(c3ccccc31)C1C(=O)N(c3cccnc3)C(=O)C12 (stereo not drawn) returned WT yeast gro inh inactive, Calpain2 inh inactive, Lmaj promast inactive and KCC2 mod inactive.
For COc1cc(C(=O)O/N=C(\N)c2ccncc2)cc(OC)c1OC the results were WT yeast gro inh inactive, Calpain2 inh inactive, Lmaj promast 82 and KCC2 mod inactive.
For Cc1cccc(OCCCC(=O)NCC(=O)Nc2cccc(C)c2C)c1 the results were WT yeast gro inh inactive, Calpain2 inh inactive, Lmaj promast inactive, KCC2 mod inactive and ROMK primary inactive.
For CCCCN(CC)Cc1ccc(CNC(=O)Nc2ccccc2)o1 the results were WT yeast gro inh inactive, Calpain2 inh inactive, Lmaj promast inactive, KCC2 mod inactive and ROMK primary inactive.
`COc1cccc(/C=N/NC(=S)NC2CC3CC2C2C=CCC32)c1O` (stereo not drawn) gave Calpain2 inh inactive, KCC2 mod inactive and ROMK primary inactive.
CCc1nnc(NC(=O)CSc2nnc(-c3ccccc3OC)n2-c2ccccc2)s1 was read as WT yeast gro inh inactive, Calpain2 inh inactive, Lmaj promast inactive and KCC2 mod inactive.
`COc1ccc(-c2cn3cccnc3n2)cc1NC(=O)c1ccc(Br)o1` gave WT yeast gro inh inactive, Calpain2 inh inactive, Lmaj promast 99 and KCC2 mod inactive.
Cn1c(=O)n(C)c2cc(S(=O)(=O)Nc3cc(Cl)ccc3O)ccc21 was read as WT yeast gro inh inactive, Calpain2 inh inactive, Lmaj promast inactive, KCC2 mod inactive and ROMK primary inactive.
Screening O=[N+]([O-])c1ccc(N2CCCCC2)c(-c2nn[nH]n2)c1 returned WT yeast gro inh inactive, Calpain2 inh inactive, Lmaj promast inactive, KCC2 mod inactive and ROMK primary inactive.
CN(CC(O)COc1ccc(OCC(O)CN(C)C2CCCCC2)cc1)C1CCCCC1 (stereo not drawn) was read as WT yeast gro inh inactive, Calpain2 inh inactive, Lmaj promast 63 and ROMK primary inactive.
`CN(C)CC(C)(C)CNC(=S)NCc1ccc2c(c1)OCO2` gave WT yeast gro inh inactive, Calpain2 inh inactive, Lmaj promast inactive, KCC2 mod inactive and ROMK primary inactive.
`O=C1CSC(c2cccc([N+](=O)[O-])c2)N1CCN1CCCCC1` (stereo not drawn) gave WT yeast gro inh inactive, Calpain2 inh inactive and Lmaj promast 85.
`c1ccc(C(c2ccccc2)N2CCN(C(c3ccccn3)c3nnnn3C3CCCC3)CC2)cc1` (stereo not drawn) gave WT yeast gro inh inactive, Calpain2 inh inactive, Lmaj promast 57, KCC2 mod inactive and ROMK primary inactive.
For COc1ccc(C)cc1-n1c(-c2ccncc2)n[nH]c1=S the results were WT yeast gro inh inactive, Calpain2 inh inactive, Lmaj promast inactive and KCC2 mod inactive.
CN1CCN(C(=O)C23CCC(C)(c4nc5ccccc5nc42)C3(C)C)CC1 (stereo not drawn) was read as WT yeast gro inh inactive, Calpain2 inh inactive, Lmaj promast inactive and KCC2 mod inactive.
For COc1ccc(OCC(=O)NC(=S)Nc2ccc(N3CCOCC3)c(Cl)c2)cc1 the results were WT yeast gro inh inactive, Calpain2 inh inactive, Lmaj promast inactive, KCC2 mod 35.8 and ROMK primary inactive.
For COc1ccc2c(c1)CC/C(=C\c1ccc(OC)c(Cn3nc(C)cc3C)c1)C2=O the results were WT yeast gro inh inactive, Calpain2 inh inactive, Lmaj promast inactive, KCC2 mod inactive and ROMK primary inactive.
O=C(NNC(=S)Nc1ccccc1)c1ccc(O)cc1 was read as Calpain2 inh inactive and KCC2 mod inactive.
Screening CC(c1ccccc1)N(CC(=O)NC1CCCCC1)S(=O)(=O)c1cccc(C(F)(F)F)c1 (stereo not drawn) returned WT yeast gro inh 69, Calpain2 inh inactive, Lmaj promast inactive, KCC2 mod inactive and ROMK primary inactive.
O=C(O)CC(NNC(=O)c1ccccc1)C(=O)Nc1ccc([N+](=O)[O-])cc1 (stereo not drawn) was read as Calpain2 inh inactive, KCC2 mod inactive and ROMK primary inactive.
For CN(/C(=N\S(=O)(=O)c1ccccc1)c1ccccc1)c1ccc(O)cc1 the results were WT yeast gro inh inactive, Calpain2 inh inactive, Lmaj promast inactive, KCC2 mod inactive and ROMK primary inactive.

Assay outcomes deposited in PubChem by several laboratories.
